Assay results reported in the supplement of paper PMC8975748.
Structures can show the parent of a compound that is named as a salt.

system: Saccharomyces cerevisiae BY4741 SeMeCo community; test: z-score of subpopulation abundance vs DMSO median, subpopulation auxotrophic for M; higher = larger share of this subpopulation than in DMSO controls; details: 10 µM; 24 h; SM minimal medium; subpopulation (auxotrophy): M
Description: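 Fluorescent four-plasmid SeMeCo (self-establishing metabolically cooperating S. cerevisiae BY4741 community; plasmids pH-mRuby2, pL-mWasabi, pU-eCFP, pM-TagRFP657) was grown 24 h in minimal SM medium with each Selleck FDA-approved drug at 10 µM in 384-well plates. Cells were fixed and imaged by high-content confocal microscopy. For each auxotrophic subpopulation (and the prototroph), a z-score gives the deviation from the DMSO vehicle-control population median.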

| Structure (SMILES) | z-score of subpopulation abundance |
| --- | --- |
| COc1cc2c(cc1OC)C1CC(=O)C(CC(C)C)CN1CC2 (centres undefined) [Tetrabenazine (Xenazine)] | 0.98 |
| CCCN1C[C@H](CSC)C[C@@H]2c3cccc4[nH]cc(c34)C[C@H]21 [Pergolide Mesylate] | -0.05 |
| C[N+]1(C)[C@@H]2C[C@@H](OC(=O)[C@H](CO)c3ccccc3)C[C@H]1[C@@H]1O[C@@H]12 [Methscopolamine] | -0.33 |
| COC(=O)C1=CCCN(C)C1 [Arecoline HBr] | 0.3 |
| CN1[C@@H]2CC[C@H]1C[C@@H](OC(=O)[C@H](CO)c1ccccc1)C2 [Hyoscyamine] | -0.65 |
| O=[N+]([O-])C(Br)(CO)CO [Bronopol] | 0.51 |
| CC(NC(C)(C)C)C(=O)c1cccc(Cl)c1 (centres undefined) [Amfebutamone (Bupropion) HCl] | 0.97 |
| CC[C@@]1(O)C(=O)OCc2c1cc1n(c2=O)Cc2cc3ccccc3nc2-1 [Camptothecin] | 1.3 |
| CC(C)=CCOc1c2occc2cc2ccc(=O)oc12 [Imperatorin] | 1.13 |
| CN(C)C(=O)Oc1ccc[n+](C)c1 [Pyridostigmine Bromide] | 0.47 |
| CC[C@@H](C(N)=O)N1CCCC1=O [Levetiracetam] | 0.08 |
| CCOC(=O)Nc1ccc(NCc2ccc(F)cc2)cc1N [Retigabine] | 0.51 |
| CN[C@@H]1[C@@H](O)[C@@H](O[C@@H]2[C@@H](O)[C@H](O[C@H]3O[C@H]([C@@H](C)O)[C@@H](O)[C@H](O)[C@H]3N)[C@@H](N)C[C@H]2N)OC[C@]1(C)O [Geneticin (G418 Sulfate)] | -0.27 |
| CC[C@H]1CN2CC[C@]3(C(=O)Nc4ccccc43)[C@@H]2C[C@@H]1/C(=C\OC)C(=O)OC [Rhynchophylline] | -0.68 |
| CN1C(=O)COc2c(C(=O)NC3CN4CCC3CC4)cc(Cl)cc21 (centres undefined) [Azasetron HCl] | 1.59 |
| C=CN1CCCC1=O.II [Povidone iodine] | -0.79 |
| CC(=O)OCC1=C(C(=O)O)N2C(=O)C(N)C2SC1 (centres undefined) [7-Aminocephalosporanic acid] | -0.97 |

| Structure (SMILES) | z-score of subpopulation abundance |
| --- | --- |
| CN(C)C(=O)Oc1cccc([N+](C)(C)C)c1 [Neostigmine Bromide] | 0.29 |
| CCN1CC2(OC(=O)c3ccccc3NC(C)=O)CCC(OC)C34C1C(CC23)C1(O)CC(OC)C2CC4C1(O)C2OC (centres undefined) [Lappaconitine] | 0.06 |
| NCC(O)c1ccc(O)cc1 (racemic) [(+,-)-Octopamine HCl] | 0.19 |
| CNC1CC(N)C(O)C(OC2OC(CO)C(O)C3OC4(OC(C(N)CO)C(O)C(O)C4O)OC23)C1O (centres undefined) [Hygromycin B] | -0.9 |
| CCOC(=O)Nc1ccc(NCc2ccc(F)cc2)cc1N [Retigabine 2HCl] | 0.27 |
| CCN(CC)CCOC(=O)C(O)(c1ccccc1)c1ccccc1 [Benactyzine hydrochloride] | -1.19 |
| CN1[C@@H]2C[C@@H](OC(=O)[C@H](CO)c3ccccc3)C[C@H]1[C@@H]1O[C@@H]12 [Scopolamine HBr trihydrate] | -0.97 |
| CN[C@@H]1[C@@H](O)[C@@H](O[C@@H]2[C@@H](O)[C@H](O[C@H]3O[C@H](CN)CC[C@H]3N)[C@@H](N)C[C@H]2N)OC[C@]1(C)O.CN[C@@H]1[C@@H](O)[C@@H](O[C@@H]2[C@@H](O)[C@H](O[C@H]3O[C@H]([C@@H](C)N)CC[C@H]3N)[C@@H](N)C[C@H]2N)OC[C@]1(C)O.CN[C@@H]1[C@@H](O)[C@@H](O[C@@H]2[C@@H](O)[C@H](O[C@H]3O[C@H]([C@@H](C)NC)CC[C@H]3N)[C@@H](N)C[C@H]2N)OC[C@]1(C)O [Gentamicin Sulfate] | -0.59 |
| CN1[C@@H]2C[C@@H](OC(=O)[C@H](CO)c3ccccc3)C[C@H]1[C@@H]1O[C@@H]12 [Scopolamine HBr] | -0.04 |
| Cc1cc(C(C#N)c2ccc(Cl)cc2)c(Cl)cc1NC(=O)c1cc(I)cc(I)c1O (centres undefined) [Closantel] | 1.17 |
| CN(C)[C@@H]1C(=O)C(C(N)=O)=C(O)[C@@]2(O)C(=O)C3=C(O)c4c(O)ccc(Cl)c4[C@@](C)(O)[C@H]3C[C@@H]12 [Chlortetracycline HCl] | 0.04 |
| Cc1cc(O)ccc1Cl [Chlorocresol] | 1.26 |
| Nc1nc(N)nc(NC2CC2)n1 [Cyromazine] | 0.95 |
| C[N+]12CCC(CC1)C(OC(=O)C(O)(c1ccccc1)c1ccccc1)C2 (centres undefined) [Clidinium Bromide] | -0.85 |
| O=c1[nH]c2ccccc2n1CCCN1CCC(n2c(=O)[nH]c3cc(Cl)ccc32)CC1 [Domperidone] | 0.22 |
| O=C(O[C@H]1C[C@H]2CC[C@@H](C1)[N+]21CCCC1)C(O)(c1ccccc1)c1ccccc1 [Trospium chloride] | 0.12 |
| C#C[C@]1(O)C=C[C@H]2[C@@H]3CCC4=CC(=O)CC[C@@H]4[C@H]3CC[C@@]21CC [Gestodene] | 0.43 |
